Screens deposited in PubChem BioAssay by Broad Institute.
Rows were chosen to be rich in hits. Some 2% of all compounds tested hit in one or more screens of this group.
mut p53 react: mutant p53 pathway reactivation. SW480 PUMA-promoter luciferase. activation, % at 9.98 µM. 28,000 compounds, 1.5% hits. AID 624151; in the data active = activation above about 52%; inconclusive = no clear call, values can overlap the other calls
STK33 kin inh: blocks human STK33 kinase activity; Q9BYT3; ADP-Glo luminescence, MBP substrate; inhibition, % at 12.5 µM; 27,000 compounds, 0.44% hits; in the data active = inhibition above about 20%; inconclusive = no clear call, values can overlap the other calls
Target sequence (Q9BYT3 whole entry, looked up): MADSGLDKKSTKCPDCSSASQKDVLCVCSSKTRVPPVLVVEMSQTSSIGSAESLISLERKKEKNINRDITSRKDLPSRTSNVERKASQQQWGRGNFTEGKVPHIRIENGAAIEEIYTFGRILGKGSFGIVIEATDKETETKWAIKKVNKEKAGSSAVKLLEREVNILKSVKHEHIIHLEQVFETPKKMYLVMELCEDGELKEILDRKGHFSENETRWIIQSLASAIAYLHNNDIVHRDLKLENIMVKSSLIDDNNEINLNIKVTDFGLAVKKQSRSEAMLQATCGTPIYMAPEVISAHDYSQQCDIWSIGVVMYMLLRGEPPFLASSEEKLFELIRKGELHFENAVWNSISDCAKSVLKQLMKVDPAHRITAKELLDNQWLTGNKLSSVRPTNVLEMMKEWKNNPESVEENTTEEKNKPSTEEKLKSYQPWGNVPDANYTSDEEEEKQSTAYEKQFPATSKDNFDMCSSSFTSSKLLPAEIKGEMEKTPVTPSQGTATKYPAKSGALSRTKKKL
ID4 binder: binders of human ID4 protein; small molecule microarray, Flag-ID4 binding, fluorescence F/B; 31,000 compounds, 1.2% hits; P47928; calls only; call rule not given here;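 note: a binder raises fluorescence above local background on the spot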
Of the large screens only hits and unclear results are named; the others gave an inactive call.

COc1ccc(OC(C)C(=O)NCC2CCCO2)cc1 (stereo unspecified)	none
COC(=O)CCCCCCC(=O)Nc1ccc(C2OC(CSc3ccccn3)CC(c3ccccc3)O2)cc1 (stereo unspecified)	none (no result: mut p53 react)
COC(=O)c1cn(CC(N)=O)c2ccccc12	none
c1ccc(CC(Cc2nc3ccccc3[nH]2)c2nc3ccccc3[nH]2)cc1 (stereo unspecified)	none
COc1c(N2CCNC(C)C2)c(F)cc2c(=O)c(C(=O)O)cn(C3CC3)c12 (stereo unspecified)	ID4 binder active (no result: mut p53 react)
O=C(NCC[C@@H](CNC(=O)c1cccc(O)c1O)NC(=O)c1cccc(O)c1O)c1cccc(O)c1O	none (no result: mut p53 react, ID4 binder)
CNC[C@@H]1Oc2ccc(NS(=O)(=O)c3ccccc3)cc2C(=O)N([C@@H](C)CO)C[C@H]1C	ID4 binder active
COc1cc2c(cc1NC(=O)Cc1ccccc1[N+](=O)[O-])oc1ccccc12	mut p53 react 87
O=C(CSc1nnc(-c2ccco2)o1)Nc1cccc2ccccc12	none
COC(=O)CNC(=O)c1cn(-c2ccccc2)nc1-c1cc2ccccc2oc1=O	none
Cc1cc(C)nc(NS(=O)(=O)c2ccc(Nc3nc(-c4ccc(O)cc4)cs3)cc2)n1	none
C[C@H](CO)N1C[C@H](C)[C@@H](CN(C)Cc2ccc(Oc3ccccc3)cc2)OCc2cnnn2CCCC1=O	none
O=C(CSc1nnnn1-c1ccccc1)Nc1cc(Cl)ccc1C(=O)O	none
COc1ccccc1-n1nnnc1SCC(=O)Nc1cc(OC)c(OC)c(OC)c1	none
O=C(Nc1ccc(S(=O)(=O)N2CCOCC2)cc1)c1cc(-c2ccncc2)nc2c(Cl)cccc12	none
N#Cc1ccc(Oc2ccc(C(=O)OCc3cccc(C(=O)c4ccccc4)c3)cc2)cc1C#N	none
O=C(COc1ccc([N+](=O)[O-])cc1)Nc1ccc2oc(-c3cccc(Cl)c3)nc2c1	none
C[C@@H]1O[C@@H](O[C@@H]2[C@@H](O)[C@H](Oc3c(-c4ccc(O)cc4)oc4cc(O)cc(O)c4c3=O)O[C@H](CO)[C@H]2O)[C@H](O)[C@H](O)[C@H]1O	none (no result: mut p53 react)
Cc1ccc(NC(=O)Cn2nc(-c3ccc(C)c(S(=O)(=O)N(C)C)c3)c3ccccc3c2=O)cc1	none
COc1ccc(OCCCSc2ncccn2)cc1	mut p53 react 126
COc1ccc(-c2nnc(SCC(N)=O)n2-c2cccc(C(F)(F)F)c2)cc1OC	none
C[C@@H]1CCCCO[C@@H](CN(C)C(=O)Nc2ccccc2)[C@@H](C)CN([C@H](C)CO)C(=O)c2cc(NC(=O)c3ccncc3)ccc2O1	none (no result: mut p53 react, ID4 binder)
C[C@@H]1CN([C@@H](C)CO)C(=O)c2cc(NC(=O)Nc3ccc4c(c3)OCO4)ccc2O[C@H]1CN(C)Cc1ccncc1	ID4 binder active (no result: STK33 kin inh)
CCN(CC)C(=O)c1cc(-c2ccc(Cl)c(Cl)c2)on1	mut p53 react 72 (no result: STK33 kin inh)
C[C@@H]1CN([C@@H](C)CO)C(=O)CCCn2nncc2CO[C@H]1CN(C)C(=O)Nc1ccccc1F	ID4 binder active
C[C@H]1CN([C@@H](C)CO)S(=O)(=O)c2ccc(-c3cccc(C(=O)N(C)C)c3)cc2O[C@@H]1CN(C)Cc1ccc2c(c1)OCO2	ID4 binder active (no result: STK33 kin inh)
Cc1noc(C)c1NC(=O)N(C)C[C@@H]1OCCCC[C@@H](C)Oc2ccc(NS(=O)(=O)c3cn(C)cn3)cc2C(=O)N([C@H](C)CO)C[C@H]1C	ID4 binder active (no result: STK33 kin inh)
COC(=O)c1ccc(NC(=O)CSc2nnnn2C2CC3CCC2C3)cc1 (stereo unspecified)	none
O=C(c1ccc(F)cc1)C1CCN(CCn2c(=O)[nH]c3ccccc3c2=O)CC1	ID4 binder active (no result: mut p53 react)
CC(C)Cc1ccc(/C=C/C(=O)N2CCOCC2)cc1	mut p53 react 80.6 (no result: STK33 kin inh)
COc1ccc(C(=O)CSc2n[nH]c(-c3ccc(C)cc3)n2)cc1	ID4 binder active
CS(=O)(=O)N(CC(=O)Nc1cccc([N+](=O)[O-])c1)c1ccc(Br)cc1	none
COc1cc(NC(=O)COc2ccccc2[N+](=O)[O-])ccc1NC(=O)c1cccs1	none
Cc1noc(C)c1NC(=O)N(C)C[C@H]1OCCCC[C@@H](C)Oc2ccc(NS(=O)(=O)c3cccs3)cc2C(=O)N([C@H](C)CO)C[C@H]1C	ID4 binder active (no result: STK33 kin inh)
Cc1ccc(NC(=O)COc2ccc(Br)cc2C)c([N+](=O)[O-])c1	none
CC(C)NC(=O)N(C)C[C@@H]1OCCCC[C@@H](C)Oc2ccc(NC(=O)Nc3ccc(C(F)(F)F)cc3)cc2C(=O)N([C@@H](C)CO)C[C@@H]1C	ID4 binder active (no result: STK33 kin inh)
CC(=O)c1c(O)cc(O[C@@H]2O[C@H](CO)[C@@H](O)[C@H](O)[C@H]2O)cc1O	none (no result: ID4 binder)
O=CN/C=C\c1ccc(O)cc1	none (no result: mut p53 react, ID4 binder)
O=C(Cn1cc(C(=O)C2CC2)c2ccccc21)Nc1ccccc1C(F)(F)F	none
COc1cc(OC)c(NC(=O)CSc2ccccn2)cc1Cl	none
C[C@@H]1CCCCO[C@H](CN(C)C(=O)c2ccccc2)[C@@H](C)CN([C@@H](C)CO)C(=O)c2cc(NS(C)(=O)=O)ccc2O1	none (no result: STK33 kin inh)
Cc1cccc(OCC(=O)Nc2ccccc2N2CCN(S(C)(=O)=O)CC2)c1C	none
CNC[C@@H]1OCCCC[C@@H](C)Oc2ccc(NS(=O)(=O)c3cn(C)cn3)cc2C(=O)N([C@@H](C)CO)C[C@@H]1C	none (no result: STK33 kin inh)
Cc1noc(C)c1NC(=O)N(C)C[C@H]1OCCCC[C@@H](C)Oc2ccc(NS(C)(=O)=O)cc2C(=O)N([C@@H](C)CO)C[C@H]1C	none (no result: STK33 kin inh)
COc1ccc(OC)c(NC(=O)Nc2cccc(Cn3cccn3)c2)c1	none
Cc1c(Cl)cccc1NC(=O)c1ccccc1OCC(=O)Nc1ccc2c3c(cccc13)CC2	none
Cc1ccc(NC(=O)COc2ccc(Cl)cc2C)c([N+](=O)[O-])c1	mut p53 react 63.8
Cc1noc(C)c1S(=O)(=O)N(C)C[C@@H]1OCc2cnnn2CCCC(=O)N([C@@H](C)CO)C[C@@H]1C	ID4 binder active
COc1cc2c(cc1NC(=O)COc1ccc([N+](=O)[O-])cc1)oc1ccccc12	none
COc1c(C2OCC(OC(C)=O)C(OC(C)=O)C2OC(C)=O)c(O)cc2oc(-c3ccc(OC4OC(CO)C(O)C(O)C4O)cc3)cc(=O)c12 (stereo unspecified)	none
COc1ccc(NC(=O)COc2ccccc2[N+](=O)[O-])cc1Cl	mut p53 react 135
